Test results from PubChem BioAssay (NCATS).
Results filed as inconclusive are left out. Active and inactive are the calls of the source. Calls follow the shape of the dose curve; as a rule, active = well fitted inhibition curve with a large enough effect; inconclusive = small, poorly fitted or top-dose-only effect; inactive = flat fitted curve, though single readings scatter.

Tests used:
Assay in all cases: qHTS profiling for inhibitors of Plasmodium falciparum proliferation (AID 504749); also: nearly all actives have a fitted effect of over 60% in size
Details in all cases: P. falciparum in erythrocytes, SYBR Green DNA, 72 h; series mostly up to 28.7 µM
[1] = test system: CP238
Procedure, shortened: (§1)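 Infected RBCs, 0.3% parasitemia/2.5% Hct final; cpd 72 h, 37 C, 5% CO2; lysis buffer with saponin/triton/SYBR Green I, o/n RT dark; FI 485/535; norm. to artemisinin (0.29 uM) and DMSO.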

[2] = test system: CP247
Procedure, shortened: as §1

[3] = test system: CP250
Procedure, shortened: as §1

[4] = test system: CP252
Procedure, shortened: as §1

[5] = test system: CP256
Procedure, shortened: as §1

[6] = test system: CP260
Procedure, shortened: as §1

[7] = test system: CP262
Procedure, shortened: as §1

[8] = test system: CP265
Procedure, shortened: as §1

[9] = test system: CP266
Procedure, shortened: as §1

[10] = test system: CP268
Procedure, shortened: as §1

[11] = test system: CP269
Procedure, shortened: as §1

[12] = test system: CP286
Procedure, shortened: as §1

[13] = test system: CP291
Procedure, shortened: as §1

[14] = test system: CP297
Procedure, shortened: as §1

[15] = test system: CP305
Procedure, shortened: as §1

[16] = test system: CP315
Procedure, shortened: as §1

[17] = test system: CP325
Procedure, shortened: as §1

[18] = test system: CP329
Procedure, shortened: as §1

[19] = test system: CP335
Procedure, shortened: as §1

[20] = test system: DFO2036
Procedure, shortened: as §1

Measured: Potency

NCCc1ccc(O)cc1
inactive: all assays above

Clc1ccc2c(c1)C(c1ccccc1)=NCc1nncn1-2
inactive: all assays above

Cc1ncsc1CCCl
not listed: [13]
inactive: all other assays above

CC(C)=CC1C(C(=O)OCN2C(=O)C3=C(CCCC3)C2=O)C1(C)C (stereo not drawn)
inactive: all assays above

CCCC(C)(COC(N)=O)COC(N)=O
not listed: [13]
inactive: all other assays above

Clc1cccc(SC2CCNCC2)n1
not listed: [13]
inactive: all other assays above

COP(=S)(OC)Oc1ccc(S(=O)(=O)N(C)C)cc1
inactive: all assays above

CCC(C)(C)c1ccc(O)cc1
inactive: all assays above

CN1C(=O)CCS(=O)(=O)C1c1ccc(Cl)cc1 (stereo not drawn)
inactive: all assays above

O=C1CN=C(c2ccccc2)c2cc([N+](=O)[O-])ccc2N1
inactive: all assays above

O=c1[nH]oc2c1CCNC2
inactive: all assays above

CN1C(=O)CC(=O)N(c2ccccc2)c2cc(Cl)ccc21
inactive: all assays above

Oc1ccc(Cl)cc1
not listed: [19]
inactive: all other assays above

NC(=O)CS(=O)C(c1ccccc1)c1ccccc1 (stereo not drawn)
inactive: all assays above

Clc1ccc(C(c2ccc(Cl)cc2)C(Cl)(Cl)Cl)cc1
not listed: [14]
inactive: all other assays above

C[C@]12CC[C@@H]3c4ccc(OC(=O)N(CCCl)CCCl)cc4CC[C@H]3[C@@H]1CC[C@@H]2O
inactive: all assays above

O=C1Nc2ccc(Cl)cc2C(c2ccccc2)=NC1O (stereo not drawn)
inactive: all assays above

Nc1nc(N)nc(NC2CC2)n1
inactive: all assays above

COc1c2c(cc3c1OCO3)CCN(C)C2
inactive: all assays above

c1ccc2c(c1)sc1ccccc12
inactive: all assays above

C[C@]12CCC(=O)C=C1CC[C@@H]1[C@@H]2CC[C@]2(C)C(=O)CC[C@@H]12
inactive: all assays above

CC(C)NC(C)C
not listed: [16] | [19]
inactive: all other assays above

CN1C(=O)NC(=O)C(C)(C2=CCCCC2)C1=O (stereo not drawn)
inactive: all assays above

O=C1OC(c2ccc(O)c(S(=O)(=O)O)c2)(c2ccc(O)c(S(=O)(=O)O)c2)c2c(Br)c(Br)c(Br)c(Br)c21
inactive: all assays above

O=c1oc2ccccc2c(O)c1Cc1c(O)c2ccccc2oc1=O
inactive: all assays above

Nc1ccc([As](=O)(O)O)cc1
inactive: all assays above
